In PubChem BioAssay (Tox21):
Records with an inconclusive call do not appear. Activity calls are given as the source filed them. Unless noted, the call rests on the fitted dose curve; in most records, active means well fitted curve in the direction sought with a large enough effect in the repeat runs; inconclusive means weak or mixed curves; inactive means no such curve, though single readings can be large; an effect the other way counts as inactive or inconclusive.

Key:
[1] = A CellTox Green Cytotoxicity Assay to monitor cytotoxicity in HepG2 cells - 8 hour (AID 1224890); further: nearly all actives have a fitted effect of over 45% in size
Summary of the method: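 First, HepG2 cells (600/well) mixed with reagent were plated; second, after 5 h at 37 C they received compounds via pintool; third, fluorescence was measured at 0 h through 40 h at 8 h intervals.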

[2] = qHTS assay to identify small molecule antagonists of the estrogen receptor alpha (ER-alpha) signaling pathway using the BG1 cell line in the presence of 0.1 nM 17-beta-estradiol - cell viability counter screen (AID 1259241); further: nearly all actives have a fitted effect of over 40% in size
Summary of the method: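 CellTiter-Fluor read (30 min, 37C) on ER-alpha/ERE-luc VM7Luc4E2 cells; 22 hr compound treatment; agonist 0.1 nM E2 final; same-well multiplex.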

[3] = qHTS assay to identify small molecule antagonists of the androgen receptor (AR) signaling pathway using the MDA cell line in the presence of 0.5 nM R1881 - cell viability counter screen (AID 1259242); further: nearly all actives have a fitted effect of over 45% in size
Summary of the method: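 qHTS format. MDA-kb2 (MMTV-luc, AR/GR responsive) + cpd + 0.5 nM R1881 final, 16 hr 37C/0% CO2 → CellTiter-Fluor 30 min → fluorescence intensity.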

[4] = target: Estrogen receptor (Homo sapiens) (UniProt P03372); experiment: qHTS assay to identify small molecule antagonists of the estrogen receptor alpha (ER-alpha) signaling pathway using the BG1 cell line in the presence of 0.1 nM 17-beta-estradiol (AID 1259244); further: nearly all actives have a fitted effect of over 50% in size
Estrogen receptor (Homo sapiens), sequence (P03372 whole entry, looked up): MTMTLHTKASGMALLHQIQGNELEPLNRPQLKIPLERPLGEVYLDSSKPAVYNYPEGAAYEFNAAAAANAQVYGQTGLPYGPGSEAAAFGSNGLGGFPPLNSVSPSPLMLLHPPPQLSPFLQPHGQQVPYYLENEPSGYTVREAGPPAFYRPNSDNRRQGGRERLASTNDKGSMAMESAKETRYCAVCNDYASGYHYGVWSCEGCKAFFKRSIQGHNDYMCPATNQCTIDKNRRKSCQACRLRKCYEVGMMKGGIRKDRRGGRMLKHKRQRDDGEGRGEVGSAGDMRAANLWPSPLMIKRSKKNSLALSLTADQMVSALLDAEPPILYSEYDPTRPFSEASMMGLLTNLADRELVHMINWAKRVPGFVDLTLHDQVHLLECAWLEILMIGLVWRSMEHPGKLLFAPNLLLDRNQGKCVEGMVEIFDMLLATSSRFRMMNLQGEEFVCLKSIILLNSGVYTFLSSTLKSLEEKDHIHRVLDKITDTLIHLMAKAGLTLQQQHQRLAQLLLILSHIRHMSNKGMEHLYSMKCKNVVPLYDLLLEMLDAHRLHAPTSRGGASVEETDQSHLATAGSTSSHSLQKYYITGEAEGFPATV
Summary of the method: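 Reporter is a stably transfected luciferase under four estrogen responsive elements in VM7Luc4E2 cells expressing native full-length ER-alpha; inhibition of 0.1 nM (final) 17beta-estradiol-driven signal over 22 h is read by luminescence.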

[5] = qHTS assay to identify small molecule HDAC inhibitors (AID 1259364);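 further: wild-type HCT-116 cells with endogenous class I/II HDAC activity; top concentration of the series differs between compounds; nearly all actives have a fitted effect of over 45% in size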
Summary of the method: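 Quantitative high-throughput format: overnight-seeded HCT-116 cells got compounds for 2 hr at 37C; HDAC-Glo I/II reagent added, 30 min RT, luminescence measured.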

[6] = qHTS assay to identify small molecule HDAC inhibitors - cell viability counter screen (AID 1259365); further: series mostly up to about 92 µM; nearly all actives have a fitted effect of over 50% in size
Summary of the method: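 To flag cytotoxic hits, 1,500 wild-type HCT-116 cells per well, plated the day before, receive test compounds for 2hr at 37 C before CellTiter-Glo reagent and a luminescence read.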

[7] = qHTS assay to identify small molecule agonists of the sonic hedgehog signaling (Shh) pathway - cell viability counter screen (AID 1259366); further: nearly all actives have a fitted effect of over 50% in size
Summary of the method: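 Fluorescence from CellTiter-Fluor reports live cells in this counter screen. NIH/3T3-derived Gli1-Luc reporter cells receive test compounds for 24hr at 37C; reagent goes in at 23hr.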

[8] = qHTS assay to identify small molecule antagonists of the sonic hedgehog signaling (Shh) pathway - cell viability counter screen (AID 1259367); further: nearly all actives have a fitted effect of over 55% in size
Summary of the method: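 Conditioned medium drove Shh signaling in 3T3 Gli1-Luc cells exposed to compounds at 37C and 5% CO2. Viability was determined from CellTiter-Fluor fluorescence, with reagent incubated 1 hr after 23 hr of treatment.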

[9] = qHTS assay to identify small molecule agonists of the sonic hedgehog signaling (Shh) pathway (AID 1259368; calls by dose curve;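 further: NIH/3T3-derived 3T3Gli1-Luc cells carrying a stable Gli1-driven firefly luciferase reporter; series mostly up to about 92 µM; nearly all actives have a fitted effect of over 15% in size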)
Summary of the method: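 Quantitative high-throughput format using a Gli1-driven firefly luciferase reporter line derived from NIH/3T3 cells. After a 24 hr compound treatment at 37 C and 5% CO2, luminescence reported Gli1 response element activity.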

[10] = target: Estrogen receptor beta (Homo sapiens) (UniProt Q92731); experiment: qHTS assay to identify small molecule agonists of the estrogen receptor beta (ER-beta) signaling pathway (AID 1259377; active means well fitted activation curve with a large enough effect in the signal ratio in the repeat runs, not every such curve was filed as active; the % refers to the signal ratio)
Estrogen receptor beta (Homo sapiens), sequence (Q92731 whole entry, looked up): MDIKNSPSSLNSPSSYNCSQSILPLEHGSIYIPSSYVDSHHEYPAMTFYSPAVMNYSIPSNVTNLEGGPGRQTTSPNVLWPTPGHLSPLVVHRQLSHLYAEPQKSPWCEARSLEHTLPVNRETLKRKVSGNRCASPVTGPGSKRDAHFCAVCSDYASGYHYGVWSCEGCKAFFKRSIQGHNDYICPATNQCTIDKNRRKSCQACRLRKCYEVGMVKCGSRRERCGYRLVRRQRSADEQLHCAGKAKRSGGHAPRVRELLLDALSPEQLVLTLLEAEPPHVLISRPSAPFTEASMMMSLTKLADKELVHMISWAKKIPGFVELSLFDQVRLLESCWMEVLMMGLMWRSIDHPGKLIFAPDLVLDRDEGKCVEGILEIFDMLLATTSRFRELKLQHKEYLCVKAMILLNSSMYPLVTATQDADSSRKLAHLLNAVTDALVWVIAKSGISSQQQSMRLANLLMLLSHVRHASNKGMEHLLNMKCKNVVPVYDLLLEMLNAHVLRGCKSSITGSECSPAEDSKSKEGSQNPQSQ
Summary of the method: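 Screening used GripTite ER-beta-UAS-bla cells held in 2% charcoal-stripped FBS medium. After overnight (16 hr) compound incubation at 37C, beta-lactamase activity was detected with a FRET substrate by fluorescence.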

[11] = target: Estrogen receptor beta (Homo sapiens) (UniProt Q92731); experiment: qHTS assay to identify small molecule antagonists of the estrogen receptor beta (ER-beta) signaling pathway (AID 1259378; active means well fitted inhibition curve with a large enough effect in the signal ratio in the repeat runs, not every such curve was filed as active; the % refers to the signal ratio)
Summary of the method: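 ER-beta-UAS-bla HEK293T (GripTite) cells in 2% charcoal-stripped FBS medium were preincubated 6 hr at 37C, dosed with compound, then stimulated with 1 nM E2 (final) for 16 hr; beta-lactamase reporter read by B/G FRET fluorescence after 2 hr substrate loading.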

[12] = qHTS assay to identify small molecule agonists of the androgen receptor (AR) signaling pathway in the presence of an antagonist - cell viability counter screen (AID 1259379);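 further: MDA-kb2 human breast cancer cells carrying an MMTV luciferase reporter; series mostly up to about 92 µM; nearly all actives have a fitted effect of over 25% in size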
Summary of the method: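 Nilutamide-containing (3.0uM final) MDA-kb2 cultures, 3,000 cells/well, were treated with compounds across 15 concentrations. After 16 hr at 37C with no CO2, cell viability was determined by CellTiter-Fluor fluorescence in the luciferase assay wells.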

[13] = qHTS assay to identify small molecule agonists of the estrogen receptor beta (ER-beta) signaling pathway - cell viability counter screen (AID 1259380); further: nearly all actives have a fitted effect of over 30% in size
Summary of the method: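 Steps: plate ER-beta-UAS-bla HEK293T cells, rest 6 hr; add compounds in DMSO; incubate 16 hr at 37C, 5% CO2; add FRET substrate 2 hr; add CellTiter-Glo, wait 30 min at room temperature; read luminescence.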

[14] = qHTS assay to identify small molecule antagonists of the estrogen receptor beta (ER-beta) signaling pathway - cell viability counter screen (AID 1259382); further: series mostly up to about 92 µM; nearly all actives have a fitted effect of over 55% in size
Summary of the method: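 Viability is scored by CellTiter-Glo luminescence (30 min, room temperature) in ER-beta-UAS-bla HEK293T wells already read for reporter fluorescence. Compound exposure lasts 16 hr at 37C alongside 1nM 17-beta-estradiol in charcoal-stripped serum medium.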

[15] = target: Estrogen receptor (Homo sapiens) (UniProt P03372); experiment: qHTS assay to identify small molecule agonists of the estrogen receptor alpha (ER-alpha) signaling pathway in the presence of an antagonist (AID 1259383; calls by dose curve; further: top concentration of the series differs between compounds; nearly all actives have a fitted effect of over 15% in size)
Summary of the method: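 Readout was ERE-driven luciferase luminescence in VM7Luc4E2 cells, which express full-length ER-alpha endogenously. Compounds were tested at 15 concentrations for 22hr alongside 10.0nM ICI-182,780 (final concentration).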

[16] = qHTS assay to identify small molecule agonists or antagonists of the thyroid stimulating hormone receptor (TSHR) signaling pathway - wild type cell line counter screen (AID 1259384; calls by dose curve)
Summary of the method: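 Wild-type HEK293 cells were plated 18 h at 37 C/5% CO2, pin-dosed with compound plus Ro20-1724 medium, held 30 min at room temperature, then given cAMP-d2 and anti-cAMP-cryptate; fluorescence was read after 1 h. Fifteen concentrations, triplicate.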

[17] = qHTS assay to identify small molecule antagonists of the sonic hedgehog signaling (Shh) pathway (AID 1259369; calls by dose curve; further: nearly all actives have a fitted effect of over 45% in size)
Summary of the method: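 Stable Gli1-Luc reporter NIH/3T3 clone; quantitative HTS in stimulated mode with conditioned medium. Luminescence measured after 24hr compound treatment at 37 C.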

Measured: Potency

CCO[Si](CCC1CCC2OC2C1)(OCC)OCC (stereo unspecified)
not listed: [17]
inactive: all other assays above

Cc1ccc(Cl)cc1Cl
not listed: [5] | [16]
inactive: all other assays above

CCC=O
not listed: [15] | [17]
inactive: all other assays above

CN(C)CCCNCCCN(C)C
not listed: [10] | [11] | [17]
inactive: all other assays above

CCCCCSCCCCC
not listed: [9] | [10] | [11] | [17]
inactive: all other assays above

CO[Si](CCCOCC1CO1)(OC)OC (stereo unspecified)
not listed: [10] | [11] | [16]
inactive: all other assays above

C=CCCCCCCCCC=O
not listed: [13] | [17]
inactive: all other assays above

CCCCCCOC(=O)CCCCC(=O)OCCCCCC
not listed: [7] | [13]
inactive: all other assays above

CN1CCCC1
not listed: [10] | [11] | [16]
inactive: all other assays above
